The target in experiment [1] is Cell division control protein 42 homolog (Homo sapiens) (UniProt P60953). The experiment in a line: inhibition of fluorescent GTP binding to constitutively active Cdc42 – biochemical, multiplex bead flow cytometry, Bodipy-FL-GTP, dose response (AID 1333).
The target is the same in experiment [2]. Put plainly: inhibition of fluorescent GTP binding to wildtype Cdc42 – biochemical, multiplex bead flow cytometry, Bodipy-FL-GTP, dose response (AID 1334;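 active = fitted half-maximal concentration within the tested range, moderate curve steepness, significant signal drop, and little compound fluorescence or bead-linkage interference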). The note with it: bead-based flow cytometry, Bodipy-FL-GTP binding to GST-Cdc42; at 100 µM (top of the series) unless noted.
The target in experiment [3] is GTPase HRas (Homo sapiens) (UniProt P01112). Put plainly: Ras wt fluorescent GTP loading blockade – biochemical, wildtype, multiplex bead flow cytometry, dose response (AID 1335;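 active = fitted half-maximal concentration within 10 nM to 100 µM, steepness 0.5 to 2, significant signal drop, low assay interference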). The note with it: bead-based flow cytometry, Bodipy-GTP binding to GST-Ras; at 100 µM (top of the series) unless noted. A general note: Flow cytometry measures light scatter and fluorescence of single cells or particles in a stream.
Sequence of GTPase HRas (Homo sapiens) (P01112 whole entry, looked up): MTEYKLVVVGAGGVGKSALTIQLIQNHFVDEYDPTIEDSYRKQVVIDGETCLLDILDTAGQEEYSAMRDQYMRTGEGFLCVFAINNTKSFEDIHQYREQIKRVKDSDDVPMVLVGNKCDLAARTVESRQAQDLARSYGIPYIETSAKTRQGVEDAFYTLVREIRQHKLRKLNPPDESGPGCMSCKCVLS

Experiment [4] relates to Ras-related protein Rab-7a (dog), GTP binding. Put plainly: blockers of fluorescent GTP binding to Rab7 – biochemical, wildtype, multiplex bead flow cytometry, dose response (AID 1336; call rule not given here).
Experiment [5] concerns the target Ras-related C3 botulinum toxin substrate 1 (Homo sapiens) (UniProt P63000). Put plainly: inhibition of wildtype Rac1 nucleotide loading – biochemical, multiplex bead flow cytometry, dose response (AID 1340;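 active = dose curve with midpoint inside tested range, moderate steepness, plateau gap beyond fit error, low compound glow and bead-link interference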). Conditions: GST-Rac1 beads, Bodipy-FL-GTP binding; at 100 µM (top of the series) unless noted.
Experiment [6] concerns the target GTPase HRas (Homo sapiens) (UniProt P01112). The experiment in a line: blockade of GTP loading onto mutant Ras – biochemical, activated mutant, multiplex bead flow cytometry, dose response (AID 1341;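 active = dose-response curve with midpoint inside the tested range, moderate steepness, significant amplitude and little compound fluorescence or bead-attachment interference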;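 also: GST-tagged constitutively activated Ras mutant immobilized on beads and multiplexed with other GTPases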).

For part of these data: Potency and affinity values are given separately. Active and inactive are the calls of the source.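 The calls were made as follows, unless noted: active = fitted half-maximal concentration within the tested dose range, moderate curve steepness, a statistically real signal drop, and little compound fluorescence or tag-binding interference; inactive = the rest.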

Sequence of Cell division control protein 42 homolog (Homo sapiens) (P60953 whole entry, looked up): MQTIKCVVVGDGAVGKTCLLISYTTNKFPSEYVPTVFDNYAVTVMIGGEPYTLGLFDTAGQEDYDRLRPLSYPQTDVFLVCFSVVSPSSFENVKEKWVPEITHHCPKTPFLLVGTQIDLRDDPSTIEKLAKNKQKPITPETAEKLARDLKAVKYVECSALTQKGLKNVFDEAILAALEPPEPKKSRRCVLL

As for `CCN(CC)S(=O)(=O)c1ccc2oc(C(=O)N3CCc4ccccc4C3)c(C)c2c1`, the molecule was classed as inactive in experiment [1], in experiment [4] and in experiment [6]. Further, the fluorescence, percent of control (lower = inhibition) in experiment [2] turned out to be 59.3%. Also, the GTP binding, percent of control in experiment [3] came out at 78%. The molecule further had a GTP binding signal, raw median fluorescence (lower = inhibition) (MCF (arbitrary fluorescence units)) in experiment [5] of 0.

Consider `COc1cc2c(cc1OC)-c1cc(NC3CCCCCCC3)nc(=O)n1CC2`, for which the molecule was called inactive in experiment [1], in experiment [4] and in experiment [6]. Moreover, the fluorescence, percent of control (lower = inhibition) in experiment [2] turned out to be 33.3%. This molecule gave a GTP binding, percent of control in experiment [3] of 68.6%. Further, in experiment [5], the GTP binding signal, raw median fluorescence (lower = inhibition) (MCF (arbitrary fluorescence units)) amounted to 142.

For the molecule `Cn1c(SCC(=O)Nc2cc(C(C)(C)C)nn2-c2ccccc2)nc2ccccc21`, the molecule was called inactive in experiment [1], in experiment [4] and in experiment [6]. Besides, the fluorescence, percent of control (lower = inhibition) in experiment [2] was 46.2%. The molecule further gave a GTP binding, percent of control in experiment [3] of 64.7%. The molecule further showed a GTP binding signal, raw median fluorescence (lower = inhibition) (MCF (arbitrary fluorescence units)) in experiment [5] of 0.

In the case of `O=C(O)c1ccc(CNCc2ccc(F)cc2)s1`, the call in experiment [1], in experiment [4] and in experiment [6] was inactive. For the same molecule, in experiment [2], the fluorescence, percent of control (lower = inhibition) was 61.1%. The molecule further showed a GTP binding, percent of control in experiment [3] of 84.5%. The GTP binding signal, raw median fluorescence (lower = inhibition) (MCF (arbitrary fluorescence units)) in experiment [5] came to 34.7.

Turning to `CCCCn1c(O)c(N=NC(=O)c2ccccc2NS(=O)(=O)c2cccs2)c2ccccc21`, the call in experiment [1], in experiment [4] and in experiment [6] was inactive. Besides, the fluorescence, percent of control (lower = inhibition) in experiment [2] is 37.3%. Moreover, the GTP binding, percent of control in experiment [3] is 87.8%. In experiment [5], the GTP binding signal, raw median fluorescence (lower = inhibition) (MCF (arbitrary fluorescence units)) came out at 280.

For `CC(=O)Nc1ccc(NC(=O)CCn2nnc3ccccc32)cc1`, the call in experiment [1], in experiment [4] and in experiment [6] was inactive. The fluorescence, percent of control (lower = inhibition) in experiment [2] is 35.7%. Besides, the GTP binding, percent of control in experiment [3] was 81.1%. Also, the GTP binding signal, raw median fluorescence (lower = inhibition) (MCF (arbitrary fluorescence units)) in experiment [5] was found to be 251.

For the molecule `COc1cccc(Nc2ccccc2C(=O)O)c1`, the outcome in experiment [1], in experiment [4] and in experiment [6] was inactive. Further, the fluorescence, percent of control (lower = inhibition) in experiment [2] is 92.6%. In addition, the GTP binding, percent of control in experiment [3] was found to be 107%. Moreover, the GTP binding signal, raw median fluorescence (lower = inhibition) (MCF (arbitrary fluorescence units)) in experiment [5] came to 78.2.

As for `COC(=O)CSc1nc2cc(Cl)ccc2c(=O)n1C1CCCC1`, the outcome in experiment [1], in experiment [4] and in experiment [6] was inactive. In experiment [2], the fluorescence, percent of control (lower = inhibition) was found to be 98%. Besides, the GTP binding, percent of control in experiment [3] came to 180%. The molecule also yielded a GTP binding signal, raw median fluorescence (lower = inhibition) (MCF (arbitrary fluorescence units)) in experiment [5] of 186.

For `COc1ccc(C2=Nn3c(nnc3-c3ccccn3)SC2)cc1OC`, the outcome in experiment [1], in experiment [4] and in experiment [6] was inactive. The fluorescence, percent of control (lower = inhibition) in experiment [2] was 34%. Also, the GTP binding, percent of control in experiment [3] was determined as 44.4%. In addition, the GTP binding signal, raw median fluorescence (lower = inhibition) (MCF (arbitrary fluorescence units)) in experiment [5] came out at 112.

Turning to `O=c1[nH]c2sc3c(c2c2nncn12)CCCC3`, the outcome in experiment [1], in experiment [4] and in experiment [6] was inactive. In addition, the fluorescence, percent of control (lower = inhibition) in experiment [2] was found to be 23.4%. Moreover, the GTP binding, percent of control in experiment [3] stood at 59.2%. The GTP binding signal, raw median fluorescence (lower = inhibition) (MCF (arbitrary fluorescence units)) in experiment [5] came to 103.

With `C=CCN(CC=C)S(=O)(=O)c1ccc(C(=O)Nc2nc3c(s2)CCc2ccccc2-3)cc1`, the result in experiment [1], in experiment [4] and in experiment [6] was inactive. Further, the fluorescence, percent of control (lower = inhibition) in experiment [2] came out at 51.4%. Also, the GTP binding, percent of control in experiment [3] stood at 57.3%. The same molecule displayed a GTP binding signal, raw median fluorescence (lower = inhibition) (MCF (arbitrary fluorescence units)) in experiment [5] of 0.

As to `O=c1c(/C=N/Nc2ccccc2)c(Sc2nnnn2-c2ccccc2)nc2ccccn12`, the molecule was classed as inactive in experiment [1], in experiment [4] and in experiment [6]. Besides, the fluorescence, percent of control (lower = inhibition) in experiment [2] stood at 107%. The GTP binding, percent of control in experiment [3] came to 114%. Also, the GTP binding signal, raw median fluorescence (lower = inhibition) (MCF (arbitrary fluorescence units)) in experiment [5] was determined as 308.

On to `O=C(CSc1ccc2nnc(-c3ccccn3)n2n1)Nc1ccc2c(c1)OCO2`, for which the molecule was classed as inactive in experiment [1], in experiment [4] and in experiment [6]. The fluorescence, percent of control (lower = inhibition) in experiment [2] amounted to 39.5%. In experiment [3], this molecule returned a GTP binding, percent of control of 53.4%. Further, the GTP binding signal, raw median fluorescence (lower = inhibition) (MCF (arbitrary fluorescence units)) in experiment [5] amounted to 120.

Consider `Cc1ccc(Nc2cc(C(=O)O)c3ccccc3n2)cc1C`, for which the molecule was classed as inactive in experiment [1], in experiment [4] and in experiment [6]. The fluorescence, percent of control (lower = inhibition) in experiment [2] is 60.9%. The GTP binding, percent of control in experiment [3] came to 84.7%. Moreover, the GTP binding signal, raw median fluorescence (lower = inhibition) (MCF (arbitrary fluorescence units)) in experiment [5] amounted to 31.9.

As to `COCCNc1nnnc2c1sc1nc(N3CCOCC3)c3c(c12)CCCC3`, the molecule was called inactive in experiment [1], in experiment [4] and in experiment [6]. The fluorescence, percent of control (lower = inhibition) in experiment [2] was determined as 29.6%. Moreover, the GTP binding, percent of control in experiment [3] was 64.1%. Besides, the GTP binding signal, raw median fluorescence (lower = inhibition) (MCF (arbitrary fluorescence units)) in experiment [5] is 137.

In the case of `COc1cc2[nH]c(=S)nc(NCC3CCCO3)c2cc1OC` (stereo unspecified), the molecule was classed as inactive in experiment [1], in experiment [4] and in experiment [6]. Also, the fluorescence, percent of control (lower = inhibition) in experiment [2] stood at 59.4%. For the same molecule, the GTP binding, percent of control in experiment [3] was determined as 152%. Further, the GTP binding signal, raw median fluorescence (lower = inhibition) (MCF (arbitrary fluorescence units)) in experiment [5] turned out to be 177.

(Values after PubChem BioAssay.)
